The supplement of paper PMC10849652
About 7,900 targets were measured; listed, in parts, are those with a hit and a random draw of the rest. About 0.6% of all pairs of compound and target were hits. Values without a mark were called inactive.

Columns and labels:
Assay in all cases: log2 fold change, soluble protein after heating vs DMSO (PISA); higher = thermal stabilisation; K562 cells, 10 uM, 30 min; active = over 0.2 and 3.5 SD of the protein, either way, in both replicates (recomputed)
[1] = compound: C#Cc1cccc(Nc2ncnc3cc(OCCOC)c(OCCOC)cc23)c1 [erlotinib]
How it was run: (§1)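 Quantification of soluble protein used TMTpro 16plex LC-MS/MS, with channel sums equalised. Samples were the supernatant after 21,000xg for 90 min of pooled aliquots from K562 cells (2×10^6 cells/mL) treated with 10 μM compound for 30 min, heated for 3 min over 48°C-58°C, and extracted in PBS with 0.5% NP-40 at 4°C. Values, from duplicates, describe thermal stability against control samples on a log2 fold-change scale.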

[2] = compound: C/C(=N\NC(=O)C1=CC(=CC=C1)S(=O)(=O)N2CCOCC2)/C3=C(C=CC(=C3)Cl)O
How it was run: as §1

[3] = compound: C1=CC(=C(C=C1Cl)C2=NC3=NC=CN=C3C(=N2)NC4=CC=NC=C4)F
How it was run: as §1

[4] = compound: C1=CC(=CC=C1C2=NC3=C(N2)C=C(C=C3)C(=O)N)OC4=CC=C(C=C4)Cl
How it was run: as §1

[5] = compound: C1=CC2=C(C=CC(=C2)/C=C\3/C(=O)NC(=NCC4=CC=CS4)S3)N=C1
How it was run: as §1

[6] = compound: C1=CC2=NC=CN=C2C=C1/C=C/3\C(=O)NC(=O)S3
How it was run: as §1

[7] = compound: C1=CC=C(C=C1)C2=NC(=C(N2)C3=CC=NC=C3)C4=CC(=C(C=C4)Cl)O
How it was run: as §1

[8] = compound: C1=CC=C2C(=C1)C3=NNC4=CC=CC(=C43)C2=O
How it was run: as §1

[9] = compound: C1CCN(C1)C(=O)NC2=CC=CC(=C2)NC3=NC=C(C(=N3)NCCC4=CN=CN4)Br
How it was run: as §1

[10] = compound: C1CN(CCC1(CC2=CC=C(C=C2)Cl)N)C3=NC=NC4=C3C=CN4
How it was run: as §1

[11] = compound: C1COCCN1CCN2C3=CC=CC=C3N=C2NC(=O)C4=CC(=CC=C4)[N+](=O)[O-] [IRAK-1-4 Inhibitor I]
How it was run: as §1

[12] = compound: C=CC(=O)N1CCC[C@@H](n2nc(-c3ccc(Oc4ccccc4)cc3)c3c(N)ncnc32)C1 [ibrutinib]
How it was run: as §1

[13] = compound: CC(=O)c1cnc2ccc(-c3cc(Cl)c(O)c(Cl)c3)nc2c1N[C@H]1CC[C@H](CN(C)C)CC1
How it was run: as §1

[14] = compound: CC(C)(C)Cn1c(N)nc2ccc(-c3[nH]c(C(C)(C)C)nc3-c3ccc(F)cc3)nc21 [ralimetinib]
How it was run: as §1

[15] = compound: CC(C)(O)CC(=O)NCCn1ccc2ncnc(Nc3ccc(Oc4cccc(C(F)(F)F)c4)c(Cl)c3)c21
How it was run: as §1

[16] = compound: CC(C)C1=C2N=C(C=C(N2N=C1)NCC3=CC=CC=C3)NCCCCCCN
How it was run: as §1

[17] = compound: CC(C)C[C@@H](C=O)NC(=O)[C@H](CC(C)C)NC(=O)[C@H](CC(C)C)NC(=O)OCc1ccccc1
How it was run: as §1

[18] = compound: CC(C)N(C[C@H]1O[C@@H](n2cnc3c(N)ncnc32)[C@H](O)[C@@H]1O)[C@H]1C[C@@H](CCc2nc3cc(C(C)(C)C)ccc3[nH]2)C1 [pinometostat]
How it was run: as §1

[19] = compound: CC1=C(C(CC(=O)N1)C2=CC=C(C=C2)C(F)(F)F)C(=O)NC3=C(C=C4C(=C3)C=NN4)F
How it was run: as §1

[20] = compound: CC1=C(C2=C(C=C1)C(=O)C3=CC=CC=C3N2CCCN)C
How it was run: as §1

Sequence of UniProt Q99549 (Q99549 whole entry, looked up): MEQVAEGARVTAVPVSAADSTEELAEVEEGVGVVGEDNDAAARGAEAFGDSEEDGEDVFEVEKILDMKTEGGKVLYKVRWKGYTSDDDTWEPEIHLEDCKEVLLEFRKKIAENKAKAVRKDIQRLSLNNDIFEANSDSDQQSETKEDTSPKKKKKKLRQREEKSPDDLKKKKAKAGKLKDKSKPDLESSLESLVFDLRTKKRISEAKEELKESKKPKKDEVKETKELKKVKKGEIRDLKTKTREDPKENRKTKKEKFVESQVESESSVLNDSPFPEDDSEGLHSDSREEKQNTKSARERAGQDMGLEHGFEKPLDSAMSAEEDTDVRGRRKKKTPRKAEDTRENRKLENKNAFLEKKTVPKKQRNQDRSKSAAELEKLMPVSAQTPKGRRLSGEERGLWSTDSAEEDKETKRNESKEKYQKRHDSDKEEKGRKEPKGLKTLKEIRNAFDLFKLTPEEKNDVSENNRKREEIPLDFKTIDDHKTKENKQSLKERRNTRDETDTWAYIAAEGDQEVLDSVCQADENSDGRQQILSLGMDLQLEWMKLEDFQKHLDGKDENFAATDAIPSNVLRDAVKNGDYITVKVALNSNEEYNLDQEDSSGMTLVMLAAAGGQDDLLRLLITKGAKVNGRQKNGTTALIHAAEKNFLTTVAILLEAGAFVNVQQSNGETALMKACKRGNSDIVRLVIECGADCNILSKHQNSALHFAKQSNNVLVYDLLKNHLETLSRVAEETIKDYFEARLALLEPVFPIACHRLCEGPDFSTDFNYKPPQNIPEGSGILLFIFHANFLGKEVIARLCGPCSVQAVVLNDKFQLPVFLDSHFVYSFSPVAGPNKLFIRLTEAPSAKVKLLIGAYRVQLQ
Sequence of UniProt Q5VVJ2 (Q5VVJ2 whole entry, looked up): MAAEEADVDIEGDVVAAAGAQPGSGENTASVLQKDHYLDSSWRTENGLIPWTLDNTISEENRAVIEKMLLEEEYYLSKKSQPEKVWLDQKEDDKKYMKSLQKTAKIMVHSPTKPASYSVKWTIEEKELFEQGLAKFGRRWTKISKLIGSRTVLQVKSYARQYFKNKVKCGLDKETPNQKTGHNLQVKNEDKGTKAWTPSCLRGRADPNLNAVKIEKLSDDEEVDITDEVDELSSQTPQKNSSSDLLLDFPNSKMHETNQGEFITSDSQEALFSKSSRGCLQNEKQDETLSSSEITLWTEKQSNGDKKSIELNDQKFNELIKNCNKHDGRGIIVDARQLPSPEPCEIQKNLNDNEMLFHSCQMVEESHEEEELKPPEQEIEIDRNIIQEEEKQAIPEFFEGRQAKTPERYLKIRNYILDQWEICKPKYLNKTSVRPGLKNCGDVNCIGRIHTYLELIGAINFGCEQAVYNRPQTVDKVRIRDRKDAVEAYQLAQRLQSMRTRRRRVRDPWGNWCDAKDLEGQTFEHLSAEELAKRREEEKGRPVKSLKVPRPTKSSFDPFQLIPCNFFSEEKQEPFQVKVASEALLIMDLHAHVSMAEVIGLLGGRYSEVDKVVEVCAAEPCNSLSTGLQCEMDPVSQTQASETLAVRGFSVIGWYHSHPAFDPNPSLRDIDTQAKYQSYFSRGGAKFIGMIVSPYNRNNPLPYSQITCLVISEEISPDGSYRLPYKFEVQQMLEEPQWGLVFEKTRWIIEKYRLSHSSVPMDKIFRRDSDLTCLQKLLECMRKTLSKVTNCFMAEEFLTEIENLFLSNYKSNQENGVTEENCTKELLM
Sequence of UniProt O75438 (O75438 whole entry, looked up): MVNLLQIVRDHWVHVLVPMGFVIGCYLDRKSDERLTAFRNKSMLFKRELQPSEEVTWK
Sequence of UniProt P84157 (P84157 whole entry, looked up): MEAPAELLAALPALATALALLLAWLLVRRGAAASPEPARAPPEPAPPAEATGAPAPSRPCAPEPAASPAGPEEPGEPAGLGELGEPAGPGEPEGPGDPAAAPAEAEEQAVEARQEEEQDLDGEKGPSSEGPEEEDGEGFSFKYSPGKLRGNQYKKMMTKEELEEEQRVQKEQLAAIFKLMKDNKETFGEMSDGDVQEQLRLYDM
Sequence of UniProt P00846 (P00846 whole entry, looked up): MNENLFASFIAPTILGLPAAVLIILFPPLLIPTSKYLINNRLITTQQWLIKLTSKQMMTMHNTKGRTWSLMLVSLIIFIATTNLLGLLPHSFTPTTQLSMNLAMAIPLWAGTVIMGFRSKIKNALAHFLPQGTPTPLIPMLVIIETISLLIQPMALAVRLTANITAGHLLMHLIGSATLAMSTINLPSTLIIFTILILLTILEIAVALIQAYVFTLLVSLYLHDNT
Sequence of UniProt Q9HBL8 (Q9HBL8 whole entry, looked up): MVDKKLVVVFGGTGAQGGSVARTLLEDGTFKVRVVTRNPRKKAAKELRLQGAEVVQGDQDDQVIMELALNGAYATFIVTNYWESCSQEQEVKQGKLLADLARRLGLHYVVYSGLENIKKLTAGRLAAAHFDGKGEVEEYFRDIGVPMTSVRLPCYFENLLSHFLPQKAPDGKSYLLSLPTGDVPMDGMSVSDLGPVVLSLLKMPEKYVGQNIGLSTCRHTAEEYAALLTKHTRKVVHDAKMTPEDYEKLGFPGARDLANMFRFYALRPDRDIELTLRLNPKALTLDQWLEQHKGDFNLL
Sequence of UniProt Q9UQ49 (Q9UQ49 whole entry, looked up): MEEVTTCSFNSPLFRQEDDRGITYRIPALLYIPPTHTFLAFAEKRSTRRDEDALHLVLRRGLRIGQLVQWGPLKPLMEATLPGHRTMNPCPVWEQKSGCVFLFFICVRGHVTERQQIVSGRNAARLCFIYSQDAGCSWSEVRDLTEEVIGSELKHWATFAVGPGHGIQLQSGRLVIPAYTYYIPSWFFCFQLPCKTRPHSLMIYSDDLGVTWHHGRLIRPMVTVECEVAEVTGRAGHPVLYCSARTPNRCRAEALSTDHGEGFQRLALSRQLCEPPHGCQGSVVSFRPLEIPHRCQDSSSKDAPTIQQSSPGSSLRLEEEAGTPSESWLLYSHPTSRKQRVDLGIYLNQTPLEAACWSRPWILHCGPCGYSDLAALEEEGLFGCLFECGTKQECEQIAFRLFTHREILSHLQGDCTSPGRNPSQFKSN
Sequence of UniProt Q86TA1 (Q86TA1 whole entry, looked up): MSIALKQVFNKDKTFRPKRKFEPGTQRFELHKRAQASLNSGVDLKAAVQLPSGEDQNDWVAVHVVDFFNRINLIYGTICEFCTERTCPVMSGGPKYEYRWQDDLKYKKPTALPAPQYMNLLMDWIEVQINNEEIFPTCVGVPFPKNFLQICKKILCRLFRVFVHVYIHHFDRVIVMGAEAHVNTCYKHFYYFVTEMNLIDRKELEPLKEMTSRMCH
Sequence of UniProt Q08J23 (Q08J23 whole entry, looked up): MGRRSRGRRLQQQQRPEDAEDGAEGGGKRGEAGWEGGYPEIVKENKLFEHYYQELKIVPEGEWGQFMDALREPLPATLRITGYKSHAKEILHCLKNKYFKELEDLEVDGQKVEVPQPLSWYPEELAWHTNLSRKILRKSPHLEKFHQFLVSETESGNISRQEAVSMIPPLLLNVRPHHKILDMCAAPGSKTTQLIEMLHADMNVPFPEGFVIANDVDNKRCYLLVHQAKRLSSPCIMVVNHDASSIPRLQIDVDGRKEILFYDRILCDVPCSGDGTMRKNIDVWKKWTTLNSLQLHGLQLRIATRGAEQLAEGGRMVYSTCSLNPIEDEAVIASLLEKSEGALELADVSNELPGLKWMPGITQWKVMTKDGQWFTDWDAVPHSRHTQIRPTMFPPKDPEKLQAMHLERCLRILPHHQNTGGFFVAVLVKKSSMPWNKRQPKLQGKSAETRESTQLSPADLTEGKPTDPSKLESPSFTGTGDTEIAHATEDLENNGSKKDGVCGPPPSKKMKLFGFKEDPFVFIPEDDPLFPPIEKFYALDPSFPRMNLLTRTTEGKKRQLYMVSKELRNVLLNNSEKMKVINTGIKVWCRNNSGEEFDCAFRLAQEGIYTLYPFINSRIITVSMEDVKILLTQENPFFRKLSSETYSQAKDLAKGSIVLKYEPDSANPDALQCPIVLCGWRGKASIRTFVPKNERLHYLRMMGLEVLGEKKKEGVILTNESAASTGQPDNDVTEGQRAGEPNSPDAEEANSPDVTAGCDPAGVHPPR
Sequence of UniProt Q9HCD5 (Q9HCD5 whole entry, looked up): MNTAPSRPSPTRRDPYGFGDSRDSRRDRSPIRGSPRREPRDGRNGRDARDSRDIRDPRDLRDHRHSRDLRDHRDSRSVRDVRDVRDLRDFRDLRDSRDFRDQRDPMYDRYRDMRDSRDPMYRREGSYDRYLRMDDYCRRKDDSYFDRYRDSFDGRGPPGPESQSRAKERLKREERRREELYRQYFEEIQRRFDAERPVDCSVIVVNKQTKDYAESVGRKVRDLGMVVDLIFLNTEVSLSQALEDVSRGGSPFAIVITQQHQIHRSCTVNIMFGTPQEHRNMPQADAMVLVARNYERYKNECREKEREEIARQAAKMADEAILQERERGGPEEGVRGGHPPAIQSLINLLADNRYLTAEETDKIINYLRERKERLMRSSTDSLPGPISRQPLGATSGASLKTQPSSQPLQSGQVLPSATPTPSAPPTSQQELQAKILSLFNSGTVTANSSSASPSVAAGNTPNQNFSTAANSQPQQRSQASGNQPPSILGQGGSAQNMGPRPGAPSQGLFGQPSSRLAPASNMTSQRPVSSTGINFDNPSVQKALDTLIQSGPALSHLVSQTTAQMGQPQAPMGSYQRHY
Sequence of UniProt B2RBV5 (B2RBV5 whole entry, looked up): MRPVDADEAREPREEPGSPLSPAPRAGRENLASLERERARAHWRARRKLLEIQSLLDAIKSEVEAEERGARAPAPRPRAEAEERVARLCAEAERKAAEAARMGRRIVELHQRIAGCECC
Sequence of UniProt Q8WV92 (Q8WV92 whole entry, looked up): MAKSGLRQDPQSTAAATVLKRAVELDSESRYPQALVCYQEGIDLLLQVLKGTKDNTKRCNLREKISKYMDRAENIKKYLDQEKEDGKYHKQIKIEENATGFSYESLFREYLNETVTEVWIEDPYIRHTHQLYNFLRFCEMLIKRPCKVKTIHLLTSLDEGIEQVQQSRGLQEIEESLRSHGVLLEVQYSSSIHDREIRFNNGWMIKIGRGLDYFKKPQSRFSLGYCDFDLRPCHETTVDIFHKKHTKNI

Target | log2 fold change [1] | log2 fold change [2] | log2 fold change [3] | log2 fold change [4] | log2 fold change [5] | log2 fold change [6] | log2 fold change [7] | log2 fold change [8] | log2 fold change [9] | log2 fold change [10] | log2 fold change [11] | log2 fold change [12] | log2 fold change [13] | log2 fold change [14] | log2 fold change [15] | log2 fold change [16] | log2 fold change [17] | log2 fold change [18] | log2 fold change [19] | log2 fold change [20]
NSUN2 (UniProt Q08J23) | -0.017 | 0.137 | -0.002 | 0.038 | -0.018 | 0.006 | -0.052 | -0.112 | -0.067 | 0.064 | -0.02 | -0.029 | -0.165 | 0.062 | -0.008 | -0.314 (active) | 0.026 | 0.058 | 0.008 | -0.075
NMRAL1 (UniProt Q9HBL8) | 0.239 | -0.118 | 0.841 (active) | -0.054 | 0.098 | 0.141 | 0.029 | 0.273 | -0.055 | 0.037 | 0.058 | 0.874 (active) | 0.467 | -0.016 | -0.121 | 0 | -0.007 | 0 | -0.257 | 0.281
MT-ATP6 (UniProt P00846) | 0.207 | 0.146 | -0.042 | -0.07 | -0.078 | -0.391 | -0.048 | -0.017 | -0.073 | -0.042 | 0 | -0.68 | -0.178 | -0.178 | -0.033 | -0.06 | -0.165 | -0.162 | -0.218 | -0.072
MRPS26 (UniProt Q9BYN8) | -0.081 | 0.004 | 0.004 | 0.157 | 0.038 | 0.088 | -0.042 | 0.06 | -0.19 | 0.024 | -0.09 | 0.008 | 0.007 | -0.049 | -0.143 | 0.03 | 0.137 | 0.037 | – | -0.133
NDUFB1 (UniProt O75438) | -0.015 | -0.016 | 0.209 | 0.053 | -0.102 | 0.039 | – | 0.079 | -0.05 | -0.006 | 0.034 | 0.024 | 0.06 | – | -0.043 | -0.052 | – | 0.065 | 0.059 | 0.158
MSH3 (UniProt P20585) | 0.009 | 0.031 | 0.068 | 0.017 | 0.017 | 0.03 | 0.004 | -0.039 | 0.008 | -0.045 | -0.001 | -0.002 | 0.054 | -0.053 | 0.01 | 0.068 | 0.056 | 0.043 | 0.023 | 0.27 (active)
MITD1 (UniProt Q8WV92) | 0.011 | -0.009 | 0.148 | 0.037 | 0.044 | 0.036 | -0.015 | 0.101 | 0.03 | -0.024 | -0.043 | 0.03 | 0 | -0.002 | -0.296 | -0.77 (active) | -0.002 | 0.082 | -0.101 | 0.047
NME7 (UniProt Q9Y5B8) | 0.166 | 0.058 | -0.052 | -0.247 | 0.127 | -0.023 | 0.06 | 0.006 | -0.039 | -0.248 | 0.056 | -0.054 | -0.038 | 0.095 | -0.116 | -0.066 | 0.059 | 0.065 | – | -0.086
MOB3B (UniProt Q86TA1) | -0.305 | 0.302 | – | -0.271 | 0.24 | -0.056 | – | -0.092 | -0.186 | 0.059 | -0.26 | -0.001 | -0.026 | – | – | -0.169 | – | -0.056 | -0.116 | 0.024
NEU3 isoform 2 (UniProt Q9UQ49) | 0.164 | – | – | 0 | – | – | – | – | – | – | – | – | – | – | – | -0.984 (active) | – | – | – | –
MMADHC (UniProt Q9H3L0) | 0.088 | -0.002 | – | -0.034 | -0.031 | -0.105 | -0.039 | 0.073 | 0.014 | 0.083 | 0.014 | -0.056 | -0.011 | 0.073 | – | 0.039 | 0.076 | 0.182 | -0.118 | -0.137
NA, A0A1W2PSA9 | – | -0.065 | – | – | -0.111 | – | -0.008 | -0.104 | 0.101 | -0.086 | – | – | -0.13 | 0.004 | – | – | 0.122 | – | – | -0.27
MON1A (UniProt Q86VX9) | -0.119 | – | 0.022 | 0 | – | -0.262 | -0.017 | – | 0 | 0.135 | -0.005 | 0.231 | – | -0.213 | -0.012 | -0.151 | 0.032 | 0.002 | 0.049 | 0.129
NCOA5 (UniProt Q9HCD5) | -0.057 | – | – | 0.156 | – | – | -0.094 | – | – | – | -0.136 | – | – | -0.012 | – | -0.194 | 0.055 | 0.048 | 0.082 | –
ORC3 (UniProt Q9UBD5) | – | 0.097 | – | – | -0.104 | – | – | 0.105 | – | – | – | – | -0.031 | – | – | – | – | – | – | –
NDUFA7 (UniProt M0R0N0) | 0.101 | – | – | -0.051 | – | 0.015 | – | – | – | – | – | -0.109 | – | – | – | -0.136 | – | – | – | –
MYSM1 (UniProt Q5VVJ2) | – | – | – | – | – | 0.173 | 0.37 | – | – | – | -0.264 | 0.291 | – | -0.022 | – | – | -0.061 | 0.153 | – | –
MXRA7 isoform 3 (UniProt P84157) | – | – | – | – | – | – | -0.08 | – | – | – | – | – | – | -0.031 | – | – | 0.151 | – | – | –
NIPSNAP2 (UniProt C9J7B1) | – | -0.171 | – | – | -0.16 | 0.057 | – | -0.138 | – | – | – | 0.052 | -0.389 | – | – | – | – | – | – | –
NA (UniProt B2RBV5) | – | – | -0.068 | – | – | -0.015 | – | – | – | – | – | 0.069 | – | – | -0.037 | – | – | – | -0.314 | –
NA, A0A2R8Y3M9 | – | -0.335 | – | – | 0.355 | 0.132 | -0.072 | -0.137 | – | – | 0.087 | 0.215 | -0.207 | -0.08 | – | – | 0.056 | -0.001 | 0.253 | –
PAFAH2 (UniProt Q99487) | -0.004 | 0.138 | – | -0.018 | -0.144 | -0.02 | -0.008 | 0.011 | -0.017 | 0.08 | 0.106 | 0.048 | -0.012 | -0.033 | – | 0.025 | 0.007 | -0.011 | – | 0.02
MPHOSPH8 isoform 2 (UniProt Q99549) | – | 0.033 | 0.24 | – | -0.044 | – | -0.055 | -0.086 | -0.02 | -0.065 | -0.149 | – | 0.026 | 0.271 | -0.06 | – | 0.035 | -0.027 | – | -0.84 (active)
